Among the data in PubChem BioAssay are composite z-score and z-score values, retold here.

Assay [1] can be described thus: small molecules captured by biotinylated probe aFSTL3 – biochemical, small-molecule microarray, fluorescence 635/667, stem cell growth factor project, primary screen (AID 1064).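 Also: measures binding of the biotinylated anti-FSTL3 antibody to printed compounds.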 To be noted: higher = more signal.
The nature of assay [2]: binders from COS7 lysate, DM2A8 probe, primary screen, torsin A project, cell lysate, small-molecule microarray, fluorescence 635/667 (AID 1065). The following applies: higher = more signal, COS7 lysate expressing mutant human TOR1A.
Assay [3] is described as follows: small molecules captured by biotinylated probe aFGF2 – biochemical, small-molecule microarray, fluorescence 635/667, stem cell growth factor project, primary screen (AID 1067).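 Also: measures binding of biotinylated aFGF2 protein to printed compounds on slides; z-score merges feature fluorescence and signal-to-noise across triplicate slides.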 The following applies: higher = more signal.
Assay [4] is described as follows: small molecules captured by biotinylated probe aFGF10 – biochemical, small-molecule microarray, fluorescence 635/667, stem cell growth factor project, primary screen (AID 1071).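 Also: score merges 667 nm spot intensity and signal to noise from triplicate slides.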 The following applies: higher = more signal.
Assay [5] concerns the target Neurogenic locus notch homolog protein 2 (Homo sapiens) (UniProt Q04721). As to the kind of experiment: small molecules binding Notch2 protein – biochemical, small-molecule microarray, 635 nm fluorescence, stem cell growth factors, primary screen (AID 1073). The following applies: higher = more signal.
Assay [6] addresses Pro-neuregulin-1, membrane-bound isoform (Homo sapiens) (UniProt Q02297). As to the kind of experiment: small molecules binding neuregulin-1 protein – biochemical, small-molecule microarray, fluorescence 635/667, psychiatric disease protein project, primary screen (AID 1075).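 Also: score combines 667 nm spot fluorescence with signal to noise.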 The following applies: NRG1 binding, 635 nm fluorescence, higher = more signal.
Assay [7] concerns Neuregulin-1 EGF-like domain. As to the kind of experiment: small molecules binding NRG1 EGF domain – biochemical, small-molecule microarray, 635 nm fluorescence, primary screen (AID 1081).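 Also: binding of the protein to compounds printed on small-molecule microarray slides.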 To be noted: higher = more signal.
The nature of assay [8]: FRG1 expression reporter modulators in myotubes – cell-based, C2C12 myotubes, firefly/Renilla luciferase, luminescence, FRG1 inhibition for FSHD, primary screen (AID 1084). To be noted: FRG1 promoter luciferase, higher = more signal, called active from +8 up or from −8 down.
Assay [9] in a line: small molecules captured by biotinylated probe aFST – biochemical, small-molecule microarray, fluorescence 635/667, stem cell growth factor project, primary screen (AID 1086).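 Also: score merges 667 nm fluorescence with signal-to-noise of each printed compound spot.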 To be noted: higher = more signal.
Assay [10] can be described thus: binders of probe aHhip on microarray, primary screen, stem cell growth factor project, biochemical, small-molecule microarray, fluorescence 635/667 (AID 1087).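 Also: score merges spot fluorescence at 667nm with spot signal to noise ratio.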 To be noted: higher = more signal.
The subject of assay [11] is PRMT1 (protein arginine N-methyltransferase 1). As to the kind of experiment: small molecules binding arginine methyltransferase PRMT1 – biochemical, small-molecule microarray, 635 nm fluorescence, primary screen (AID 1088).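 Also: binding of Prmt1 protein to compounds spotted on small-molecule microarray slides.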 To be noted: higher = more signal.
A short description of assay [12]: growth effects on S. cerevisiae YJM789 – YJM789 clinical isolate, OD600, 24 h, basal, primary screen (AID 1089).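 Also: growth of clinical yeast isolate S. cerevisiae YJM 789 seeded 1000 cells per well; test concentration not given here.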 The following applies: higher = more signal, called active from +8 up or from −8 down.
A short description of assay [13]: S. pombe growth modifiers, basal conditions – strain 972, OD600, 24 h, no modulator, primary screen (AID 1090).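 Also: basal condition with compound alone and no growth modifier present; test concentration not given here.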 To be noted: S. pombe 972 growth, higher = more signal, called active from +8 up or from −8 down.
A short description of assay [14]: budding yeast growth modifiers under rapamycin – strain BY4716, OD600, 96 h, primary screen (AID 1091). Also: test concentration not given here. To be noted: S. cerevisiae BY4716 + rapamycin, higher = more signal, called active from +8 up or from −8 down.
For assay [15], the target named is Torsin-1A-interacting protein 2 (Homo sapiens) (UniProt Q8NFQ8). Kind of assay: small molecules binding lysate-expressed LULL1 – cell lysate, human LULL1 lysate, 635/667 nm fluorescence, primary screen (AID 1092).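 Also: probe is lysate of COS7 cells overexpressing human LULL1; score merges per-feature 667 nm fluorescence with signal-to-noise.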 To be noted: small-molecule microarray, hLULL1 lysate binding, 635 nm fluorescence; higher = more signal.
Torsin-1A-interacting protein 2 (Homo sapiens), sequence (Q8NFQ8 whole entry, looked up): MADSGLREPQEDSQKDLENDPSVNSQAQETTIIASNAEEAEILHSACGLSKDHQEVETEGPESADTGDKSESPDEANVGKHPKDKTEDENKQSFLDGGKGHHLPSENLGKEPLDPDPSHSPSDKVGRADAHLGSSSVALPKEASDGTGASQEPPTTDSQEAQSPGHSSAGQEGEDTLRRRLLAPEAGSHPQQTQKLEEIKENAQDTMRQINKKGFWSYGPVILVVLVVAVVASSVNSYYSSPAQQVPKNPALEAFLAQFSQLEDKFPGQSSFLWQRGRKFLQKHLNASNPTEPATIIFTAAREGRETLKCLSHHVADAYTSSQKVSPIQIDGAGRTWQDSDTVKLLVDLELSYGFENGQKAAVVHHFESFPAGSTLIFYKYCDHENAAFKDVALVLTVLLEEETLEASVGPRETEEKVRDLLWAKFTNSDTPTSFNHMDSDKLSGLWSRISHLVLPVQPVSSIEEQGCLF
Assay [16] in a line: optical density change of DRC41 E. coli – strain DRC41, OD650, 24 h, E. coli filamentation project, primary screen (AID 1093).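 Also: MC1000 strain lacking acrAB efflux and sulA so SOS filamentation is blocked; test concentration not given here.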 To be noted: E. coli DRC41 growth, higher = more signal, called active from +8 up or from −8 down.
A short description of assay [17]: probe aLefty2 binding to arrayed compounds – biochemical, biotinylated probe, 635/667 nm fluorescence, primary screen (AID 1094).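 Also: score merges spot fluorescence near 667 nm with spot signal-to-noise ratio.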 The following applies: small-molecule microarray, higher = more signal.
Assay [18] concerns Noggin (protein binding on small-molecule microarray). Kind of assay: small molecules binding Noggin protein – biochemical, 635/667 nm fluorescence, primary screen (AID 1095).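 Also: score merges 667 nm feature fluorescence with signal to noise over triplicate slides.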 The following applies: 635 nm fluorescence, higher = more signal.
For assay [19], the target named is Neurogenic locus notch homolog protein 3 (Homo sapiens) (UniProt Q9UM47). Kind of assay: small molecules binding NOTCH3 protein – biochemical, 635/667 nm fluorescence, primary screen (AID 1096). To be noted: small-molecule microarray, 635 nm fluorescence, higher = more signal.
Neurogenic locus notch homolog protein 3 (Homo sapiens), sequence (Q9UM47 whole entry, looked up): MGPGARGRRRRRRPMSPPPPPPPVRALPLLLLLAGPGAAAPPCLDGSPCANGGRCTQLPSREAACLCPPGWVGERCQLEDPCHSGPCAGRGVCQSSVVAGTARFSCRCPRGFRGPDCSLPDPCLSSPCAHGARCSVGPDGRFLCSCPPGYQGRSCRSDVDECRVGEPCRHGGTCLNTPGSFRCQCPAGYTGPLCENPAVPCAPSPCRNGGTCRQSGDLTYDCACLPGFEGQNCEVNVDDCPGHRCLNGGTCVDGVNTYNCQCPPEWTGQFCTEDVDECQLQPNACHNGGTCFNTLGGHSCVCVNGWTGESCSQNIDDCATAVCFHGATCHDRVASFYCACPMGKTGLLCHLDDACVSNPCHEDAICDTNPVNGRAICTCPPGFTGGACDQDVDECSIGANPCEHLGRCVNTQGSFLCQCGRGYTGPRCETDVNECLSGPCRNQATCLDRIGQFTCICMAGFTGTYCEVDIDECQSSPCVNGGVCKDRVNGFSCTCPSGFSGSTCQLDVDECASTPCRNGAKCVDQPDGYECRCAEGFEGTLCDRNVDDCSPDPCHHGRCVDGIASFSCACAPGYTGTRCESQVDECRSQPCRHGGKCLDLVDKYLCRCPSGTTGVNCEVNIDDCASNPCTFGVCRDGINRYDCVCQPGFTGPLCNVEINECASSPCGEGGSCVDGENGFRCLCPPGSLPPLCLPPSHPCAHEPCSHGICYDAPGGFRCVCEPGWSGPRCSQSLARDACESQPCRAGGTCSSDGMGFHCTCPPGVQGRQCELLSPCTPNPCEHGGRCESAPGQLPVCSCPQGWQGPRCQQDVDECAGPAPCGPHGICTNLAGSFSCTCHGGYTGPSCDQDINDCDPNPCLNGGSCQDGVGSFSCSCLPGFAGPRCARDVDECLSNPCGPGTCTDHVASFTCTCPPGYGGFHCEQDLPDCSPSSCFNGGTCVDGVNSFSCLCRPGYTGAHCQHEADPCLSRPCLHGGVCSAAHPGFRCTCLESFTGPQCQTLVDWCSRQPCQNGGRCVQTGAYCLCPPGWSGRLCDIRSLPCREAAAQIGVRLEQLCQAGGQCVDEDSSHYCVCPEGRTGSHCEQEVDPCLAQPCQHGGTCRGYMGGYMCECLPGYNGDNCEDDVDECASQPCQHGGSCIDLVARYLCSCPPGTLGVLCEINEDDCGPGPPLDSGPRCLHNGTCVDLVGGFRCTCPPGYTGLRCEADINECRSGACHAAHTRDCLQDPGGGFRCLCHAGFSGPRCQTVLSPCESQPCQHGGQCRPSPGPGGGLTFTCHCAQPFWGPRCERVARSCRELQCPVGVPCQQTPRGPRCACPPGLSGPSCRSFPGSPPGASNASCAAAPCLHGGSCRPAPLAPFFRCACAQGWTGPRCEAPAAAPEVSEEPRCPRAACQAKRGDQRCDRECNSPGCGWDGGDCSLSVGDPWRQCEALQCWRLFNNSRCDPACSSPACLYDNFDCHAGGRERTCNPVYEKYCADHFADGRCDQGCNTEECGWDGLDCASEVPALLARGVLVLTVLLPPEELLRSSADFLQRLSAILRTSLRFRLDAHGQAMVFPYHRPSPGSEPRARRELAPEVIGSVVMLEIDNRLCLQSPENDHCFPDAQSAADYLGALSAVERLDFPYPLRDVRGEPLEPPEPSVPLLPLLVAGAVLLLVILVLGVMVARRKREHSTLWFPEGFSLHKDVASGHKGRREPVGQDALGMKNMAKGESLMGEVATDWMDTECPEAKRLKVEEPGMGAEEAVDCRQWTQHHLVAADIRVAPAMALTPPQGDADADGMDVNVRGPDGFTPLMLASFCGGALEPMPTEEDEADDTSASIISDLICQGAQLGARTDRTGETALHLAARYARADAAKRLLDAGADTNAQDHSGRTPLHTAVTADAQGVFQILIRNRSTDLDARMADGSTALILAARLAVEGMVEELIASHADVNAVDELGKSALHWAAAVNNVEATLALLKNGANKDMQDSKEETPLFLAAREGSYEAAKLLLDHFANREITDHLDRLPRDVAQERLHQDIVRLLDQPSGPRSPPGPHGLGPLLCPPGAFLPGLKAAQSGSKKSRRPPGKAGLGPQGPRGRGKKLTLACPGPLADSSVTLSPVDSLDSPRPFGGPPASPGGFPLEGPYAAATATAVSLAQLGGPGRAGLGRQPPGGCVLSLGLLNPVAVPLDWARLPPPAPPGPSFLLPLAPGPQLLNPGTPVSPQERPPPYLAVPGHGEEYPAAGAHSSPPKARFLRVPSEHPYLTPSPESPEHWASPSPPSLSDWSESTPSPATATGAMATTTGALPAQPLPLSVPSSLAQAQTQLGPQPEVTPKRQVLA
Assay [20] in a line: probe aEGFR binding to arrayed compounds – biochemical, biotinylated probe, 635/667 nm fluorescence, primary screen (AID 1097).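 Also: probe is a biotinylated anti-EGFR antibody binding compounds printed on slides; score combines fluorescence near 667 nm and signal to noise of each spot.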 To be noted: small-molecule microarray, higher = more signal.

Activity calls are given as the source filed them.

Pro-neuregulin-1, membrane-bound isoform (Homo sapiens), sequence (Q02297 whole entry, looked up, the tested form may be a part, canonical isoform): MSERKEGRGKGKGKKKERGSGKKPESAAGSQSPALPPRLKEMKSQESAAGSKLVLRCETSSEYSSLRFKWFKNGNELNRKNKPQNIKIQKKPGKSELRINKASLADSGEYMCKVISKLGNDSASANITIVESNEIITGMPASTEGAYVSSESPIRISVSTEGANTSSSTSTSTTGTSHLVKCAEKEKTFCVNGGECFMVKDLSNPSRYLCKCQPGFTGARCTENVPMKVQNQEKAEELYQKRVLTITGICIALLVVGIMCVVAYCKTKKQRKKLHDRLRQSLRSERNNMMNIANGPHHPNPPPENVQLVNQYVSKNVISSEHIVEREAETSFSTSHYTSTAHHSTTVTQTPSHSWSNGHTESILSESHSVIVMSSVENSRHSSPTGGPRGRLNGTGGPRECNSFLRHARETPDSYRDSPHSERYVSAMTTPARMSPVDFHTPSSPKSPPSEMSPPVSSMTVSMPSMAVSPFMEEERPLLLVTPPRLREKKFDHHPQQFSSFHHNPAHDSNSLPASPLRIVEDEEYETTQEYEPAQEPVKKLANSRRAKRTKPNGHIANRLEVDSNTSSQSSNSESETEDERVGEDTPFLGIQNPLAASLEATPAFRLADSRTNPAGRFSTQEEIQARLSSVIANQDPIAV

Regarding `COC(=O)C(CC#Cc1ccc2c(c1)[C@]1(C(=O)N2)[C@H](C(=O)N2CCCCCCC2)[C@H]2C(=O)O[C@H](c3ccccc3)[C@H](c3ccccc3)N2[C@@H]1c1ccccc1OCCO)C(=O)OC`, the composite z-score stood at 3.68 in assay [1]; 2.84 in assay [2]; 1.03 in assay [3]; 1.26 in [4]; 1.75 in assay [5]; 2.65 in assay [6]. Also, the composite z-score is 1.38 in assay [7]; 3.61 in assay [9]; 3.1 in assay [10]; 1.54 in [11]; 5.3 in assay [15]; 1.89 in [17]. Also, the composite z-score was 2.44 in assay [18], 1.02 in [19] and 1.46 in assay [20]. Besides, the z-score in assay [8] was 0.695 (inactive); in assay [12], 0.293 (inactive); in [13] it was -0.97 (inactive); in [14] it was 0.172 (inactive); in [16], -0.823 (inactive).
`COCCn1c(C(=O)N2CCCC2)cc2c1C[C@H]1CN(C(=O)c3ccccc3)[C@@](Cc3ccc(OC)cc3)(C(=O)OC)[C@@H]21`: the composite z-score in assay [1] is 1.42; in [2], 1.86; in [3], 0.264; in assay [4], 0.43; in assay [5], 1.64; in [6] it was 2.12. For the same molecule, the composite z-score in assay [7] was 0.905; in assay [9], 0.602; in assay [10], -0.0994; in assay [11], 0.0027; in assay [15] it was 1.72; in [17], 0.656. The composite z-score in assay [18] is -0.843; in assay [19], 1.1; in assay [20] it was 0.147. The z-score is -1.1 (inactive) in [8]; -2.08 (inactive) in [12]; 0.422 (inactive) in [13]; -0.651 (inactive) in assay [14]; 0.0251 (inactive) in [16].
As for `C[C@]1(C(=O)NCC(F)(F)F)c2ccccc2C(=O)N(Cc2cc(F)cc(C(F)(F)F)c2)[C@H]1c1ccc(CO)cc1`, the composite z-score in assay [1] was -0.599; in assay [2], 0.553; in assay [3], 0.274; in [4], 0.0438; in assay [5], -0.94; in assay [6], 1.74. In addition, the composite z-score in [7] is 0.623; in [9] it was -0.409; in assay [10], 2.14; in assay [11] it was 1.38; in assay [15], 2.67; in assay [17], 0.341. In addition, the composite z-score in [18] was -0.16; in [19], -0.255; in assay [20], 0.52. Besides, the z-score is -0.763 (inactive) in [8]; 0.49 (inactive) in [12]; -0.936 (inactive) in assay [13]; -0.563 (inactive) in [14]; -0.951 (inactive) in [16].
In the case of `C=C(COC)/C(=C/C[C@H](OC(C)=O)c1ccccc1OCCO)c1cnc2ccccc2c1`, the composite z-score is -0.419 in assay [1]; -0.288 in [2]; -0.0366 in assay [3]; 1.08 in assay [4]; 1.33 in assay [5]; 1.19 in assay [6]. Besides, the composite z-score in assay [7] was 1.13; in assay [9] it was 0.101; in assay [10], 0.142; in assay [11], 0.826; in assay [15] it was 1.76; in [17], -0.171. The composite z-score in [18] was 0.556; in [19], 0.76; in assay [20], 0.436. The z-score in assay [8] is -0.267 (inactive); in [12], -0.837 (inactive); in [13] it was 0.14 (inactive); in assay [14] it was 1.29 (inactive); in assay [16], 0.223 (inactive).
With `C=C(C(=O)CC[C@@H](OC(=O)c1cccnc1)c1ccc(CO)o1)C(C)C`, the composite z-score in assay [1] is -0.35; in assay [2], 0.328; in assay [3], -0.019; in [4], 0.715; in assay [5], 0.29; in assay [6] it was 1.08. The composite z-score is 0.592 in assay [7]; 0.337 in assay [9]; 0.0373 in assay [10]; 1.54 in assay [11]; 1.97 in assay [15]; -0.0415 in assay [17]. For the same molecule, the results for the composite z-score in assay [18], in assay [19] and in assay [20] were 1.53, 1.14 and -0.0697, respectively. The z-score in [8] is 0.305 (inactive); in [12], 0.813 (inactive); in assay [13], -0.485 (inactive); in assay [14], -0.0796 (inactive); in assay [16], -0.601 (inactive).
